Assay results published in ChEMBL document CHEMBL3988442, “University of Dundee, Small-Polar-MMV Screening Library” (2021).
In all, about 48,000 compounds went through this assay and about 13,000 (27%) showed an effect of 50% or more. Some of the results follow.

What follows are compounds tested on Wolbachia pipientis (assay: Anti-Wolbachia Cell-Based Screen). Settings: 5 µM.
Format: functional
Design: scale not given: in the data most compounds retested in dose-response had high values

Compared with `Cc1cccnc1CSCCCNS(C)(=O)=O`, `Cc1cnn(CC(C)NCc2ccc(S(C)(=O)=O)cc2)c1` (stereo unspecified) is higher in “Percent Effect” value: -17.43% for the first, 4.95% for the second.

Compared with `N#Cc1cccnc1NCc1ccc(S(=O)(=O)NCC2CCCO2)cc1` (stereo unspecified), `Cn1ncc(N2CCN(Cc3ccc(S(C)(=O)=O)cc3)CC2)cc1=O` is lower in “Percent Effect” value: 8.527% for the first, -9.751% for the second.

Compared with `Clc1cccc(N2CCC(NCc3ncc[nH]3)C2)c1` (stereo unspecified), `CSc1cccc(CNC(=O)C2CC(=O)N(C3CC3)C2)c1` (stereo unspecified) is lower in “Percent Effect” value: -6.784% for the first, -14.89% for the second.

Compared with `Cl.c1cnc2c(c1)cc([C@@H]1CCCO1)n2CCN1CCCCC1`, `Cl.c1cnc2c(c1)cc([C@H]1CCCO1)n2CCN1CCCCC1` is lower in “Percent Effect” value: 85.05% for the first, -14.33% for the second.

Going from `Cl.c1cnc2c(c1)cc([C@@H]1CCCO1)n2CCN1CCOCC1` to `Cl.c1cnc2c(c1)cc([C@H]1CCCO1)n2CCN1CCOCC1`, the “Percent Effect” value falls from 92.89% to -5.726%.

Going from `CN(CC1CCCO1)C1CCN(CCc2ccccn2)CC1` (stereo unspecified) to `Cl.c1cnc2c(c1)cc([C@H]1CCCO1)n2CCN1CCCC1`, the “Percent Effect” value rises from 4.903% to 88.22%.

Compared with `CSc1nccc(N2CCC(NCCN3CCOCC3)CC2)n1`, `CN1CCN(C(=O)C[C@@H]2COC[C@H]3CN(c4ccncn4)C[C@@H]23)CC1` is lower in “Percent Effect” value: -2.784% for the first, -4.365% for the second.

First: CCc1ccsc1C(=O)N1CCCN(Cc2cscn2)CC1
Second: Cc1ccsc1C(=O)N1CCCN(Cc2cscn2)CC1
The “Percent Effect” value of the first is higher: 140.3% for the first, 92.98% for the second.

First: CC(O)CN1CCN(C(=O)c2ccnc(N(C)C)c2)CC1 (stereo unspecified)
Second: Cc1nc(CN2CCN(C(=O)c3ccnc(N(C)C)c3)CC2)cs1
The “Percent Effect” value of the first is lower: -11.32% for the first, 110.9% for the second.

Compared with `Cc1nc(CN2CCN(C(=O)c3ccn(C)c(=O)c3)CC2)cs1`, `Cc1nc(CN2CCN(C(=O)c3sccc3C)CC2)cs1` is higher in “Percent Effect” value: 11.68% for the first, 154.8% for the second.

Going from `COC(C(=O)N1CCCN(Cc2cscn2)CC1)c1ccccc1` (stereo unspecified) to `COc1ccsc1C(=O)N1CCCN(Cc2cscn2)CC1`, the “Percent Effect” value rises from -16.29% to 127%.

First: Cc1nc(CN2CCN(C(=O)c3sccc3C3CC3)CC2)cs1
Second: Cc1nc(CN2CCCN(C(=O)c3sccc3C#N)CC2)cs1
The “Percent Effect” value of the first is lower: -3.645% for the first, 111.7% for the second.

Compared with `CCc1nc(CN2CCCN(C(=O)c3occc3C)CC2)cs1`, `CC(C)c1ccsc1C(=O)N1CCCN(Cc2cscn2)CC1` is higher in “Percent Effect” value: 10.15% for the first, 10.39% for the second.

First: COCC1CCN(S(=O)(=O)N2C[C@@H](C)[C@@](C)(O)C2)CC1
Second: Cn1cc(N2C[C@@H]3CN(S(=O)(=O)C4CC4)C[C@@H]3C2=O)cn1
The “Percent Effect” value of the first is higher: 1.126% for the first, -1.09% for the second.

Going from `CN(Cc1cn2c(n1)CN(Cc1ccsc1)CC2)Cc1ccco1.O=C(O)C(F)(F)F.O=C(O)C(F)(F)F` to `CC(C)c1ccc(O)c(C(=O)N2CCN(Cc3cscn3)CC2)c1`, the “Percent Effect” value rises from -7.727% to -2.44%.

Going from `COc1cccc(COC(C)C(=O)N(C)Cc2nnc3n2CCC3)c1` (stereo unspecified) to `CC(C)[C@H]1COC(=O)N1Cc1nnc(-c2ccccc2)o1`, the “Percent Effect” value falls from -2.392% to -6.799%.

First: Cc1cc(CNc2cc(-c3ccoc3C)nn2CCO)c(C)o1
Second: Cc1cccc(N(C)Cc2nc3c(cnn3C)c(=O)[nH]2)c1C
The “Percent Effect” value of the first is lower: -24.32% for the first, -8.766% for the second.

Compared with `CCn1ccnc1CN1CCCN(C(=O)c2sccc2C#N)CC1`, `CCn1cc(CN2CCCN(C(=O)c3sccc3C#N)CC2)cn1` is lower in “Percent Effect” value: 2.639% for the first, -3.745% for the second.

Going from `Cc1nc(CN2CCCN(C(=O)C3(C#N)CCCCC3)CC2)cs1` to `N#CC1(C(=O)N2CCN(Cc3cscn3)CC2)CCCC1`, the “Percent Effect” value falls from -0.8463% to -7.08%.

Going from `Cc1ccsc1C(=O)N1CCN(Cc2cscn2)CC1` to `N#Cc1ccsc1C(=O)N1CCCN(Cc2cscn2)CC1`, the “Percent Effect” value falls from 118.4% to 105.7%.

Compared with `N[C@H]1CN(C(=O)c2ccc(Cl)cc2O)C[C@@H]1C1CC1`, `CNC(=O)[C@H]1C[C@@H]2CN(C(=O)Nc3ccc(F)cc3)C[C@H]1O2` is lower in “Percent Effect” value: -2.238% for the first, -4.608% for the second.

Compared with `CC(NCCn1cccn1)c1ccccc1Cl` (stereo unspecified), `CCC(=O)NCC(=O)NC(Cc1ccccc1)c1sccc1C` (stereo unspecified) is lower in “Percent Effect” value: 12.43% for the first, 6.747% for the second.

Going from `O=C(Nc1ccc(F)cc1)N1C[C@H]2C[C@H](C(=O)N3CCOCC3)[C@@H](C1)O2` to `O=C(Nc1ccc(F)cc1)N1C[C@H]2C[C@H](C(=O)N3CCCC3)[C@@H](C1)O2`, the “Percent Effect” value rises from 1.969% to 125.2%.

First: O=C(NCc1ccccc1)N1C[C@H]2C[C@H](C(=O)N3CCCC3)[C@@H](C1)O2
Second: O=C(NCCc1ccccc1)N1C[C@H]2C[C@H](C(=O)N3CCCC3)[C@@H](C1)O2
The “Percent Effect” value of the first is higher: 8.283% for the first, -4.163% for the second.

First: O=C(Nc1ccccc1)N1C[C@H]2C[C@H](C(=O)N3CCOCC3)[C@@H](C1)O2
Second: O=C(Nc1ccccc1)N1C[C@H]2C[C@H](C(=O)N3CCCC3)[C@@H](C1)O2
The “Percent Effect” value of the first is higher: 114.8% for the first, 100.5% for the second.

Compared with `CNC(=O)N1C[C@H]2C[C@H](C(=O)Nc3ccccc3)[C@@H](C1)O2`, `CCc1ccc(NC(=O)N2C[C@H]3C[C@H](C(=O)N4CCCC4)[C@@H](C2)O3)cc1` is higher in “Percent Effect” value: -3.507% for the first, 103.5% for the second.

Going from `O=C(Nc1ccccc1)N1C[C@@H]2OCCN(C(=O)c3ccco3)[C@@H]2C1` to `CCc1noc(C(C)N2CCC(NS(=O)(=O)c3cccs3)CC2)n1` (stereo unspecified), the “Percent Effect” value falls from 7.532% to -6.324%.

Compared with `O=C1CC2(CCN(Cc3ccc(-c4ccn[nH]4)s3)CC2)CN1`, `CN(C)C(=O)c1cc(-c2ccc(S(C)(=O)=O)cc2)c2cnn(C)c2n1` is higher in “Percent Effect” value: -9.036% for the first, 108.3% for the second.

Going from `COC(=O)[C@@H](Nc1nc(C2CCCC2)nc2c1cnn2C)[C@@H](C)O` to `CC(C)[C@H](Nc1nc(C2CCCC2)nc2c1cnn2C)C(N)=O`, the “Percent Effect” value rises from -8.342% to -0.02427%.

Going from `CCOC(=O)CC(C)Nc1nc(C(C)(C)C)nc2c1cnn2C` (stereo unspecified) to `CC(C)NC(=O)c1cc(-c2ccc(S(C)(=O)=O)cc2)nc2c1cnn2C`, the “Percent Effect” value rises from -7.754% to 95.41%.

`CC(C)NC(=O)c1cc(-c2ccc(S(C)(=O)=O)cc2)c2cnn(C)c2n1` was tested, and the “Percent Effect” value was 110.4%.
